# PrPC TRFRET = cell surface PrPC inhibition, primary TR-FRET screen. 0.43% of 370,000 active. TR-FRET read-out. inhibition, % at 13.8 µM. P04156; in the data active = inhibition above about 24%; note: 0% = median of the test wells and 100% = reference compound wells
# Sa ugtP lethal = growth inhibition of S. aureus ugtP deletion strain. S. aureus RN4220 ugtP deletion, OD600 growth, 16 h. 0.54% of 330,000 active. growth inhibition, % (concentration not given with the values); in the data active = growth inhibition above about 68%;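 note: plate controls were untreated wells for no effect and antibiotic for full effect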
# PrP UTR inh = suppresses PrP 5' UTR mRNA reporter expression. cell-based PrP 5' UTR mRNA reporter, plate reader. AID 488862. 0.35% of 340,000 active. inhibition, % (no concentration beside the values); in the data active = inhibition above about 52%; note: 0 = median of the neutral control wells
# RN4220 kill = S. aureus RN4220 growth inhibition. 0.33% of 330,000 active. inhibition, % (test concentration not listed). OD600, 16 h; in the data active = inhibition above about 85%;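 note: plate controls were untreated cells for no effect and reference antibiotic for full effect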
# CCHF vOTU inh = CCHFV vOTU protease inhibition; inhibition, % at 11.5 µM; 0.55% of 370,000 active; AID 651958; Pep-AMC fluorescence; in the data active = inhibition above about 30%; note: 0% = vehicle wells with enzyme and 100% = no enzyme wells
# PfHsp40 rescue = compounds rescuing yeast from Plasmodium falciparum HSP40 toxicity; growth rescue, % at 12.5 µM; 0.68% of 340,000 active; S. cerevisiae expressing PfHsp40, growth rescue, ATP luminescence; in the data active = growth rescue above about 28%, passing the limit was not always enough; inconclusive = no clear call, values can overlap the other calls;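 note: yeast W303a lacking pdr1 and pdr3 grown in galactose medium; growth measured after three days at 30 °C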
# PrPC confirm = confirmation of inhibitors of cell surface human prion protein; shares compounds with PrPC TRFRET; 65% of 1,500 active; inhibition, % at 13.8 µM; cell surface PrPC level, TR-FRET; in the data active = inhibition above about 25%
# LD9 cytotox = kills or reduces viability of LD9 cells in PrPc counter-screen; shares compounds with PrPC TRFRET; LD9 cells cytotoxicity, luminescence viability; AID 743201; 29% of 1,500 active; inhibition, % at 13.8 µM; in the data active = inhibition above about 9.5%
# Active calls of the source: *; ? = inconclusive; . = no result shown. This is a sample that favours compounds with a hit; in the whole collection about 2.1% have one here.
SMILES,PrPC TRFRET,Sa ugtP lethal,PrP UTR inh,RN4220 kill,CCHF vOTU inh,PfHsp40 rescue,PrPC confirm,LD9 cytotox
CCS(=O)(=O)c1ncc(Cl)c(C(=O)Nc2ccc(S(=O)(=O)N3CCC(C)CC3)cc2)n1,79*,.,-6,.,24,1,38*,100*
O=c1[nH]c(=O)n(Cc2ccco2)c2c1C(C(F)(F)F)(C(F)(F)F)N=C(CCc1ccccc1)N2,56*,-8,.,3,7,2,72*,2
Nc1cc(C(=O)OCC(=O)NCCC2=CCCCC2)ccc1Cl,-5,0,-8,3,-3,-1,.,.
CCCOc1ccc(C(CC(=O)O)NC(=O)c2sc3ccccc3c2Cl)cc1 (stereo not drawn),43*,-5,-13,5,17,3,34*,-5
Nc1c(C(=O)Nc2ccc3c(c2)OCCO3)nnn1CCc1ccccc1,11,8,-52,6,2,-1,.,.
Cc1cc(NC(=O)CCC(=O)N(c2ccccc2)C(C(=O)NC2CCCC2)c2cccs2)no1 (stereo not drawn),63*,2,-21,-2,1,0,59*,-2
CCOc1ccc(Cc2c(O)nc(SC)[nH]c2=O)cc1,7,.,.,.,0,.,.,.
Cc1ccc(Cc2c(-c3ccco3)nc3c(C)cc(Br)cn23)cc1,37*,.,.,.,11,.,56*,-2
C#CCOCCOCCOCCNc1nc(N2CCN(C(=O)C(C(C)CC)n3cc(C(N)CO)nn3)CC2)nc(N2CCN(C(=O)C(C(C)CC)n3cc(C(N)COC(=O)C(F)(F)F)nn3)CC2)n1 (stereo not drawn),.,0,.,7,.,.,.,.
CNC(=O)c1c2c(nc3ccc(Br)cc13)CCCC2,25*,83*,-3,2,-3,-2,35*,-4
S=c1nc(C2CCCCC2)[nH]c2ccccc12,32*,9,-15,7,-3,5,38*,-6
O=C(NC1CC1)C1=CC(c2ccc(C(F)(F)F)cc2)CC(OCCCCO)O1 (stereo not drawn),.,2,.,3,.,.,.,.
CC(=O)c1sc(NC(=O)CCOc2ccccc2)nc1C,35*,-1,-19,11,12,-1,41*,-6
Cc1cccc(NNC(=O)C(=O)NNc2cccc(C)c2)c1,29*,7,6,5,-2,0,21,-3
Brc1ccc(-c2ccc(CNCc3ccccn3)o2)cc1,30*,6,-9,0,6,-1,49*,-3
CCc1cc2cccc(C)c2nc1SCC(=O)NC1CCCC1,5,4,-20,6,-17,0,.,.
COc1ccc(NC(=O)CCSc2ccc3ccccc3n2)cc1,56*,7,-16,2,2,2,75*,-2
CC(C)c1ccc(-n2c(-c3ccccc3)c[n+]3c2CCc2ccccc2-3)cc1,41*,100*,-8,96*,2,4,50*,37*
Cc1ccc(Sc2c(O)c3ccccc3n(C)c2=O)cc1,45*,10,-5,-1,-8,1,59*,-11
O=C(OCCC12CC3CC(CC(C3)C1)C2)c1ccc(NCc2cc(O)ccc2O)cc1,28*,.,-2,.,10,0,45*,72*
O=S(=O)(c1ccccc1)c1ccccc1C=NO,.,6,.,7,.,.,.,.
COc1cc(C=NN=C2CC3CCC2(C)C3(C)C)ccc1O (stereo not drawn),.,-1,.,-3,.,.,.,.
Cc1ccc(C(O)=C2C(=O)C(=O)N(CC(C)O)C2c2ccc(N(C)C)cc2)cc1 (stereo not drawn),.,-8,.,5,.,.,.,.
CCN(CC)S(=O)(=O)c1ccc(C(=O)NCc2ccc3c(c2)cc(C)n3C)cc1,36*,-1,-18,9,18,0,2,-2
Cc1ccc(N2C(=O)N3C(c4ccc(Cl)cc4)C4C(=O)N(C5CCCCC5)C(=O)C4[C@]3(Cc3ccccc3)C2=O)cc1 (stereo partly drawn),.,-6,.,5,.,.,.,.
SMILES,PrPC TRFRET,Sa ugtP lethal,PrP UTR inh,RN4220 kill,CCHF vOTU inh,PfHsp40 rescue,PrPC confirm,LD9 cytotox
Cc1cc(Br)cn2c(Cc3cccc(Cl)c3)c(-c3ccco3)nc12,37*,.,.,.,4,.,56*,-1
COC(=O)c1cccc(Nc2c3c(nc4ccccc24)CCC3)c1,29*,-7,-28,-4,3,-1,30*,12*
CC(C)Oc1ccc(CNC(=O)c2ccc3c(c2)N(C)CCS3)cc1,25*,3,-21,-25,-59,0,44*,-4
C/C=C/c1ccc(OCC(=O)O)c(OC)c1,2,3,-8,6,-13,-1,.,.
Cc1ccc(Nc2nc(NCc3ccco3)c3ccccc3n2)cc1,35*,-16,-88,-9,21,2,43*,24*
CCCOP(=O)(OCCC)c1nc(-c2ccccc2)oc1NCc1ccccc1,28*,-22,-8,-4,10,0,14,-6
Cc1ccc(C=NNC(=O)CSc2nc3nc(C)cc(C)n3n2)cc1,.,9,.,4,.,.,.,.
O=C(CNC(=O)c1cccs1)NN=Cc1cccc(Br)c1,.,2,.,3,.,.,.,.
COc1cc(C(=O)Nc2scc(-c3ccccc3)c2C(=O)O)cc(OC)c1OC,-1,6,-14,5,4,0,.,.
CN1CCN(C(=O)C2=CC(C3CCCCC3)CC(OCc3ccc(CO)cc3)O2)CC1 (stereo not drawn),.,-7,.,4,.,.,.,.
CCOC(=O)CNC(=O)CSc1nc2c(C)cccc2cc1CC,71*,6,-21,4,5,0,107*,-2
C=CC1c2cc(C)ccc2N(S(=O)(=O)c2ccc(C)cc2)C(c2ccccc2C(F)(F)F)C1(C#N)C#N (stereo not drawn),.,9,.,7,.,.,.,.
COc1cc(OC)c(C=NNC(=O)c2ccc(NC(C)=O)cc2)cc1Br,.,9,.,2,.,.,.,.
O=C(OCC12CC3CC(CC(C3)C1)C2)c1ccc(NCc2cc(O)ccc2O)cc1,25*,.,-23,.,3,2,26*,22*
CC(C)CC(CSc1ccccc1)N1CCN(CC(C)C)CCC1=O (stereo not drawn),.,3,.,3,.,.,.,.
C[C@@H]1C[C@@H]([C@H](O)CC2CC(=O)NC(=O)C2)C(=O)[C@@H](C)C1,82*,.,45,.,0,40*,86*,33*
CCOC(=O)c1c(NC(=O)COc2ccccc2C#N)sc2c1CC(C)(C)NC2(C)C,117*,4,-4,3,0,1,104*,31*
COc1ccc(C2C(=C(O)c3ccc4c(c3)CC(C)O4)C(=O)C(=O)N2CCN2CCOCC2)cc1 (stereo not drawn),.,-2,.,2,.,.,.,.
CC(O)Cc1cn(C(CCCCNC(=O)OC(C)(C)C)C(=O)N2CCN(C(=O)OC(C)(C)C)CC2)nn1 (stereo not drawn),.,-7,.,-4,.,.,.,.

# Source: PubChem BioAssay
